# Reference: PubChem BioAssay (NCI)
# The panel holds about 83,000 compounds, 20% with a hit somewhere; the sample as a whole holds those more often.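 Cells were grown in 96-well plates and exposed to the test compound at a single concentration for 48 hours; results are reported as percent growth, with values below 10 considered active.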 A number with no mark means an inactive call. Active and inactive are the calls of the source.
# Legend:
# Assay in all cases: NCI-60 one-dose screen, 48 h (100 = growth as untreated, 0 = no growth, -100 = all killed)
# Settings in all cases: 10 µM unless noted
# SK-MEL-2 melanoma = system: SK-MEL-2 melanoma
# EKVX NSCLC = system: EKVX NSCLC
# SN12C renal = system: SN12C renal
# UO-31 renal = system: UO-31 renal
# TK-10 renal = system: TK-10 renal
# ACHN renal = system: ACHN renal
# CAKI-1 renal = system: CAKI-1 renal
# A498 renal = system: A498 renal
# CCRF-CEM leukemia = system: CCRF-CEM leukemia
# MOLT-4 leukemia = system: MOLT-4 leukemia
# SR leukemia = system: SR leukemia
# OVCAR-8 ovarian = system: OVCAR-8 ovarian
# OVCAR-5 ovarian = system: OVCAR-5 ovarian
# OVCAR-4 ovarian = system: OVCAR-4 ovarian
# SK-OV-3 ovarian = system: SK-OV-3 ovarian
# IGROV1 ovarian = system: IGROV1 ovarian
# OVCAR-3 ovarian = system: OVCAR-3 ovarian
# HS 578T breast = system: HS 578T breast
# NCI/ADR-RES ovarian = system: NCI/ADR-RES ovarian
Compound,growth (SK-MEL-2 melanoma),growth (EKVX NSCLC),growth (SN12C renal),growth (UO-31 renal),growth (TK-10 renal),growth (ACHN renal),growth (CAKI-1 renal),growth (A498 renal),growth (CCRF-CEM leukemia),growth (MOLT-4 leukemia),growth (SR leukemia),growth (OVCAR-8 ovarian),growth (OVCAR-5 ovarian),growth (OVCAR-4 ovarian),growth (SK-OV-3 ovarian),growth (IGROV1 ovarian),growth (OVCAR-3 ovarian),growth (HS 578T breast),growth (NCI/ADR-RES ovarian)
O=c1c2cc(F)ccc2sc2c(N3CCCCC3)nc3ccccc3c12,115%,103%,99.1%,78.8%,109%,102%,101%,64.6%,110%,111%,121%,99.6%,98.4%,116%,103%,101%,110%,105%,101%
COc1ccc2sc3c(NCCCN(C)C)nc4ccccc4c3c(=O)c2c1,95.9%,70%,72.3%,48.4%,78%,69.9%,63%,17.4%,4.23% (active),-16.2% (active),-39.2% (active),61.9%,89.8%,-9.97% (active),74.9%,54.2%,-18.5% (active),73%,55.7%
C/C(=N/NC(N)=S)c1sc(Nc2cccc(Cl)c2)nc1C,86.6%,74.1%,76.1%,35.7%,86.7%,80.5%,63.8%,81.4%,82.4%,50%,90.1%,97.5%,86.8%,63.6%,116%,86%,76.8%,88.2%,86.7%
O=c1cc(SCc2ccccc2)nc[nH]1,111%,94.9%,120%,103%,108%,108%,85.6%,113%,98.5%,89.4%,127%,117%,93.5%,117%,114%,111%,114%,119%,101%
CCCCOc1nc2ccc(OC)cc2cc1-c1cc(-c2ccc(Cl)cc2)nc(-c2ccc(Cl)cc2)c1,103%,98.2%,101%,90%,104%,96.3%,104%,83.5%,103%,113%,107%,104%,98.7%,99.5%,108%,105%,112%,100%,105%
N#Cc1cccc(NC(=O)c2cc(-c3ccc(F)cc3F)ccc2O)c1,-6.68% (active),89.4%,4.26% (active),-11.4% (active),21.9%,7.33% (active),3.62% (active),-33.2% (active),27.4%,11.8%,12.8%,16.8%,36.8%,22.1%,6.59% (active),29%,1.29% (active),16%,4.93% (active)
O=C(CCN1C(=O)/C(=C/c2ccc(O)cc2)SC1=S)Nc1ccccc1,111%,100%,87.6%,67%,102%,92%,97.1%,97.8%,72.2%,85.5%,119%,94.6%,106%,89.6%,65.9%,94.6%,108%,93.3%,99.1%
